HT1080 IDH1KD tx: kills HT-1080 cells with IDH1 knockdown; HT-1080 IDH1 knockdown viability, ATP luminescence, 48 h; Potency, µM (top dose mostly 46.1 µM), for inactives: at the top dose activity, negative = toxicity, actives largely listed as cytotoxic; 2% of 360,000 active; AID 686971;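 also: 0% = DMSO wells and -100% = cell-free medium wells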
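Knockdown cells (IDH1KD HT-1080) received compounds 2 h after plating at 750 cells/well and were kept 48 h at 37 °C in 5% FBS RPMI. A CellTiter-Glo luminescence read gave % activity for curve fitting.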
KB-3-1 cytotox: kills parental KB-3-1 adenocarcinoma cells; KB-3-1 viability, CellTiter-Glo ATP luminescence, 72 h; Potency, µM (top dose mostly 46.1 µM), usual class: cytotoxic; 1.4% of 400,000 active; AID 1347075; also: nearly all actives have a fitted effect of over 60% in size
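Cytotoxicity in the drug-sensitive parental line KB-3-1 was scored as loss of CellTiter-Glo luminescence following 72 h incubation with compound. Values come from curve fitting of normalized concentration-response data.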
TDP1 cell CPT: growth inhibition of DT40 Tdp1-/-;hTDP1 cells with camptothecin (screen for TDP1 inhibitors); chicken DT40 Tdp1-/-;hTDP1 cells + 20 nM CPT, ATP luminescence, 48 h; Potency, µM (titrated, usually from 46.2 µM), inactives show at the top dose activity change, negative = growth inhibition, usual class: inhibitors; 12% of 420,000 active; AID 686979; also: nearly all actives have a fitted effect of over 55% in size
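Cell growth measured by CellTiter-Glo luminescence after a minimum 48 h, 37 C compound exposure with 20 nM CPT in Tdp1-knockout DT40 cells stably expressing hTDP1, seeded 400/well; qHTS titration format.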
TDP1 cell noCPT: qHTS for Inhibitors of human tyrosyl-DNA phosphodiesterase 1 (TDP1): qHTS in cells in absence of CPT; DT40 Tdp1-/- hTDP1 cells, no CPT, ATP luminescence, 48 h; AID 686978, 2013; Potency, µM (highest dose often 46.2 µM), for the others: at the highest dose activity change, negative = growth inhibition, hits mostly inhibitors; 15% of 420,000 active; also: nearly all actives have a fitted effect of over 55% in size
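Chicken DT40 Tdp1-/- cells complemented with human TDP1, screened without camptothecin (DMSO vehicle only), 400 cells/well. Compounds pin-transferred, cells incubated at 37 °C for at least 48 hr. Growth read as ATP-dependent luminescence (CellTiter-Glo, 30 min at RT).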
KB-V1 MDR tox: kills drug-selected multidrug resistant KB-V1 cells | KB-V1 MDR cells viability, CellTiter-Glo, 72 h | Potency, µM (titrated, usually from 46.1 µM), most hits filed as cytotoxic | 3.4% of 400,000 active; also: nearly all actives have a fitted effect of over 60% in size
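Compound-treated KB-V1 multidrug-resistant cells, 72 h, 37 degrees C; viability by CellTiter-Glo. Fitted qHTS curves give the values.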
HT1080-NT tox: kills 2HG-producing HT-1080-NT fibrosarcoma cells; 1.6% of 360,000 active; HT-1080-NT fibrosarcoma viability, CellTiter-Glo ATP luminescence, 48 h; Potency, µM (series often up to 46.1 µM), inactives show top-dose activity, negative = less viability, hits mostly cytotoxic;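 also: NT is the 2HG producing partner of a matched IDH1 knockdown line; 0% = DMSO-treated cells and -100% = media-only wells without cells; nearly all actives have a fitted effect of over 55% in size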
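HT-1080-NT; 750 cells/well; 5% FBS RPMI; 48 h compound, 37 degrees C; CellTiter-Glo luminescence; curve fitting and curve-class assignment.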
Active calls of the source: *; i = inactive; ? = inconclusive; . = not tested or not shown; [ ] = another dose, or the depositor's remark. In the library only some 19% were active in any assay of this set; here they are far more common. Calls follow the shape of the dose curve; as a rule, active = well fitted curve in the direction sought with a large enough effect; inconclusive = small, poorly fitted or top-dose-only effect, or another doubt; inactive = no such curve, though single readings can be large; an effect the other way counts as inactive or inconclusive. Unless noted, % is scaled to controls: 0 for no effect and ±100 for the full control effect; potency is read from the fitted curve at half-maximal effect.

SMILES | HT1080 IDH1KD tx | KB-3-1 cytotox | TDP1 cell CPT | TDP1 cell noCPT | KB-V1 MDR tox | HT1080-NT tox
C[C@@H]1CN([C@H](C)CO)C(=O)CCCn2nncc2CO[C@H]1CN(C)S(C)(=O)=O | 10% | i | 6% | ? | i | 12%
CC1OC23CCCCC2C(C#N)(C(=N)O3)C1(C#N)C#N (configuration not stated) | 10% | i | ? | ? | i | 8%
Cc1c(CC(=O)NCCc2ccccc2F)c(=O)oc2c(C)c3occ(C(C)(C)C)c3cc12 | . | . | 13µM* | 16µM* | . | .
COc1ccc(CCNC(=O)C2CC3Cn4c(nc5ccccc54)C3N2Cc2ccccc2)cc1 (configuration not stated) | 3% | i | ? | 18µM* | i | 0%
CCN(CC)C(=O)c1sc2c(c1C)c(=O)n(Cc1ccccc1)c(=O)n2Cc1ccc(Cl)cc1 | . | ? | ? | 4.6µM* | ? | .
CCOc1cc(/C=N/NC(=O)c2cccnc2)ccc1OC(=O)c1ccco1 | 7% | i | -7% | -18% | i | -6%
Cc1ccc(S(=O)(=O)N(C(=O)c2ccncc2)c2ccc(OC(=O)c3ccncc3)c3ccccc23)c(C)c1 | ? | i | 4.6µM* | 3.7µM* | i | ?
COc1ccc(OC)c(NC(=O)/C=C/c2ccccc2[N+](=O)[O-])c1 | -8% | i | -11% | ? | i | -6%
Cc1ccc(NC(=O)CSc2ncnc3ccccc23)cc1S(=O)(=O)N1CCOCC1 | ? | i | ? | 15µM* | i | ?
O=c1c2ccccc2[nH]c2ccccc12 | -1% | i | 8.2µM* | 16µM* | i | -3%
O=C(Nc1ccc(Cl)cn1)C1CCCN(c2ncnc3c2nc2n3CCCCC2)C1 (configuration not stated) | 12% | i | 21µM* | 21µM* | ? | 19%
Cc1onc(-c2ccccc2Cl)c1C(=O)O/N=C(\N)c1cccc([N+](=O)[O-])c1 | ? | i | 23µM* | 23µM* | ? | ?
COc1ccccc1C1CCN(C(=O)c2cccc([N+](=O)[O-])c2)CC1 | -9% | i | ? | 16µM* | ? | -2%
CCN1C(=O)c2cccc3c(S(=O)(=O)N(C)C)ccc1c23 | -16% | i | ? | ? | 13µM* | -5%
Cc1ccc2nc(-c3ccc(NC(=O)C(C)Sc4nncs4)cc3)sc2c1 (configuration not stated) | -17% | i | ? | 9.2µM* | 12µM* | ?
COC(=O)[C@]1(Cc2ccccc2)N[C@H](CN(C)C(=O)c2ccc(C(C)(C)C)cc2)[C@@H]2C(=O)N(Cc3ccccc3)C(=O)[C@@H]21 | 10% | i | 15µM* | 21µM* | i | 8%
COC(=O)c1c(-c2ccc(Br)cc2)noc1N | ? | ? | -16% | -20% | i | ?
O=C(CSC1CC(=O)N(c2ccc(C(=O)O)cc2)C1=O)Nc1ccc2ccccc2c1 (configuration not stated) | -5% | i | ? | ? | i | 0%
COc1ccc(Br)c2c1-c1nc(NC(=O)c3cccc(C)c3)sc1C2 | . | . | ? | 23µM* | . | .
CCCc1noc(-c2ccc(NCc3ccccc3OC)c([N+](=O)[O-])c2)n1 | . | i | 10µM* | 7.3µM* | i | .
CNC(=O)Cn1c(=O)c2cccn2c2ccc(F)cc21 | . | . | -3% | -5% | . | .
N#Cc1ccsc1NC(=O)CCN1CCN(C(c2ccccc2)c2ccccc2)CC1 | 0% | i | 29µM* | 26µM* | i | -15%
COc1ccc(CCN2C(=NC(=O)CC(C)C)SC3CS(=O)(=O)CC32)cc1OC (configuration not stated) | 5% | i | -19% | ? | i | 2%
CCC(C)n1c(SCC(=O)Nc2ccccc2C(=O)OC)nc2ccsc2c1=O (configuration not stated) | . | . | 16µM* | 18µM* | . | .
COc1ccccc1CNC(=O)CSCc1nc(-c2ccc(OC)c(OC)c2)oc1C | . | i | ? | 18µM* | i | .
SMILES | HT1080 IDH1KD tx | KB-3-1 cytotox | TDP1 cell CPT | TDP1 cell noCPT | KB-V1 MDR tox | HT1080-NT tox
CC(C)C[C@H]1CNC(=O)C(=O)N1CC1CCN(CCc2ccccc2)CC1 | 8% | i | -12% | 17% | i | 6%
Cc1[nH]c(=O)[nH]c(=S)c1C(=O)Nc1ccc(Cl)c(Cl)c1 | -3% | i | 8% | -3% | i | -2%
COC(=O)c1cccc(NC(=O)c2cnn(C)c2)c1 | 12% | i | -1% | -8% | i | 27%
CC1CCN(C(=O)CSc2nc(N)c(NC(=O)c3ccccc3)c(=O)[nH]2)CC1 | 2% | i | 0% | -2% | i | -2%
Cc1ccc(S(=O)(=O)Nc2cc3c(C(=O)OCc4ccccc4)c(C)oc3c3ccccc23)cc1 | . | i | ? | ? | i | .
CCNC(=O)CC1C(=O)N(c2ccc(F)cc2)C(=O)N1Cc1ccc(OC)c(OC)c1 (configuration not stated) | . | i | -10% | ? | i | .
CCOc1ccc(-n2c(-c3ccccc3)c(C)n3c4c(=O)n(C)c(=O)n(C)c4nc23)cc1 | . | i | . | . | i | .
CCOc1ccc2nc(NC(=S)N(C)C)sc2c1 | -1% | i | 1.3µM* | 1.2µM* | ? | 8%
C/C(CC(=O)NCc1ccco1)=N\NC(=O)COc1ccc(Cl)cc1Cl | ? | ? | 18µM* | 21µM* | ? | 21µM*
N.N.O=C(O)C1(C(=O)O)CCC1.[Pt] | . | . | 2% | -6% | . | .
Cc1ccc(-c2nsc(NC(=O)c3oc4cc(C)c(Cl)cc4c3C)n2)cc1 | . | . | -1% | -3% | . | .
O=C(c1ccc2ccccc2c1O)N1CCCCC1 | 14% | i | ? | ? | i | 0%
COc1ccc(N(CC(=O)Nc2cccc(C)c2)S(=O)(=O)c2c(C)noc2C)cc1 | 3% | i | ? | 2.9µM* | i | 3%
O=c1c2cn[nH]c2nc(SCc2ccc3c(c2)OCCO3)n1-c1ccccc1 | 21µM* | ? | -23% | ? | ? | ?
COc1ccccc1N1CCN(C(=O)c2cc3sccc3n2C)CC1 | -12% | i | ? | -26% | i | -3%
FC(F)(F)c1ccccc1NC(=S)NN=C1CCCCCC1 | 18µM* | ? | ? | ? | ? | 13µM*
